Data on seven sequences can be found in article PMC7862700, “An all-to-all approach to the identification of sequence-specific readers for epigenetic DNA modifications on cytosine”.

What all share (experiment): DAPPL (digital affinity profiling via proximity ligation, sequencing); 10 mM Tris-HCl pH 7.5, 50 mM NaCl, 1 mM DTT, 4% glycerol, room temperature, 30 min; GST-TFs on glutathione beads, 16-mer random dsDNA library, 0.1% formaldehyde crosslink after washing; high values mean tight binding
What all share (conditions): protein: recombinant; tags: N-terminal GST; dsDNA, one strand shown

One experiment deals with T1, ERF (Homo sapiens, UniProt P50548 1-548).
T1 sequence: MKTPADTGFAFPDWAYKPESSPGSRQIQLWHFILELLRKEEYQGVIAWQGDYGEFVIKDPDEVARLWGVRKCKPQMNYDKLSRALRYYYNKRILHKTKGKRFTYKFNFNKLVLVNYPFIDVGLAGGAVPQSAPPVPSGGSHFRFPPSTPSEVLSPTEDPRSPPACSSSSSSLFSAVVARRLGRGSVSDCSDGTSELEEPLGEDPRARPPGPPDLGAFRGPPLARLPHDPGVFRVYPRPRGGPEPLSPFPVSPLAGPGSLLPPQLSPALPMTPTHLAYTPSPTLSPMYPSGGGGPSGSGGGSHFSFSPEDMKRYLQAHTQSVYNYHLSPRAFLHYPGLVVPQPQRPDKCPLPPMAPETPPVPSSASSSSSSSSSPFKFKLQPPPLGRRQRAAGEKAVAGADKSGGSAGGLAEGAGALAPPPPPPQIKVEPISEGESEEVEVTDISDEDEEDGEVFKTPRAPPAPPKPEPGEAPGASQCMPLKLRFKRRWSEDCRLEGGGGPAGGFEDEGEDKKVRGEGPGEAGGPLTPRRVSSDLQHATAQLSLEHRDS
The method, boiled down: (§1)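 Human transcription factors carrying a GST fusion were produced in yeast, bound to glutathione beads, tagged with DNA barcodes and pooled together with a tag-only sample. Each pool was held with 200 nmole of a random double-stranded 16-mer DNA library in Tris/NaCl/DTT/glycerol buffer for 30 min at room temperature, then washed, crosslinked in 0.1% formaldehyde, proximity-ligated with BsaI/T4 ligase (1 h, 37 °C), PCR-amplified and sequenced on an Illumina NextSeq500. Binding signal is the read frequency of each hexamer for a given factor divided by its frequency in the tag-only sample.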

For a further experiment, the target named is T2, ETV3L (Homo sapiens, UniProt Q6ZN32 1-361).
T2 sequence: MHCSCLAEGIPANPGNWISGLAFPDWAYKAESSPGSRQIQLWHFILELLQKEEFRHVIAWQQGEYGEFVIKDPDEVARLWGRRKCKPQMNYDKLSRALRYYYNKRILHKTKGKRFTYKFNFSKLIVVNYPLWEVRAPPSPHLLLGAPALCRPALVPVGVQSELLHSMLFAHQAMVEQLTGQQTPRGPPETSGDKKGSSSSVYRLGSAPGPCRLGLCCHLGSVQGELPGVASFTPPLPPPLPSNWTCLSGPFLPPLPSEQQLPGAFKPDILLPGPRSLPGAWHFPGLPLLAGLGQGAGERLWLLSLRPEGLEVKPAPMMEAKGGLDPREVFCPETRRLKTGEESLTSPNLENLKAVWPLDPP
The method, boiled down:
as §1

In another experiment the target is T3, ETS2 (Homo sapiens, UniProt P15036 1-469).
T3 sequence: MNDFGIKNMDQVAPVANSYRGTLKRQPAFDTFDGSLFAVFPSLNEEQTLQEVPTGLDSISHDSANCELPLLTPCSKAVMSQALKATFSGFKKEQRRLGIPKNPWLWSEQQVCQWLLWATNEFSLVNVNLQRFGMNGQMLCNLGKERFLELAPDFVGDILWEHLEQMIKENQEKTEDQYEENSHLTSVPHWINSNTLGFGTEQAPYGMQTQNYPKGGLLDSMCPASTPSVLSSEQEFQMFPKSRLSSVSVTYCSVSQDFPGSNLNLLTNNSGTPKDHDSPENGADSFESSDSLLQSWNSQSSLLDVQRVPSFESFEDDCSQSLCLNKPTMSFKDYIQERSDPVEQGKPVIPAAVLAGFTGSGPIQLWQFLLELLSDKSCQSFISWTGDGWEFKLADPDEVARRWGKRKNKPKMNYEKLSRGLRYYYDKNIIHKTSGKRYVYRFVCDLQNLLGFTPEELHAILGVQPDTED
The method, boiled down: as §1

For the next experiment, the target named is T4, SPDEF (Homo sapiens, UniProt O95238 1-335).
T4 sequence: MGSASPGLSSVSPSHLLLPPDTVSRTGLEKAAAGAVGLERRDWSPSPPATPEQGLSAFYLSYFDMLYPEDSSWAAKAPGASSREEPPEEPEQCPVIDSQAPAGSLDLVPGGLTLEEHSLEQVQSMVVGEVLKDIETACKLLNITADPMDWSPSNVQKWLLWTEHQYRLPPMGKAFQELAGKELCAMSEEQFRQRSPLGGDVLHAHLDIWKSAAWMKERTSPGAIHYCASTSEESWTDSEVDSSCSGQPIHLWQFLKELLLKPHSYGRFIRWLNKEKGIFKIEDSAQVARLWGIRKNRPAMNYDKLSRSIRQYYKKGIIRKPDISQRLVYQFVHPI
The method, boiled down: as §1

For a further experiment, the target named is T5, ETV7 (Homo sapiens, UniProt Q9Y603 1-341).
T5 sequence: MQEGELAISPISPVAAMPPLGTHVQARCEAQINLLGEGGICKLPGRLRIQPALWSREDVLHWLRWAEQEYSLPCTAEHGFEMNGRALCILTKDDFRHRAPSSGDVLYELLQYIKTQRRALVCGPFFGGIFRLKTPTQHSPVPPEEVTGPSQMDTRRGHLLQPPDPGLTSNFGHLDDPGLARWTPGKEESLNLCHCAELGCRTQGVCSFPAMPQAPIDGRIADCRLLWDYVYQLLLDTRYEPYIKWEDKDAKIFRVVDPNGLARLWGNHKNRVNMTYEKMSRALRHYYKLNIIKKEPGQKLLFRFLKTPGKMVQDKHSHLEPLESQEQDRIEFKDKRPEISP
A digest of the protocol: as §1

Another experiment concerns the target T6, ELF5 (Homo sapiens, UniProt Q9UKW6-2 1-255).
T6 sequence: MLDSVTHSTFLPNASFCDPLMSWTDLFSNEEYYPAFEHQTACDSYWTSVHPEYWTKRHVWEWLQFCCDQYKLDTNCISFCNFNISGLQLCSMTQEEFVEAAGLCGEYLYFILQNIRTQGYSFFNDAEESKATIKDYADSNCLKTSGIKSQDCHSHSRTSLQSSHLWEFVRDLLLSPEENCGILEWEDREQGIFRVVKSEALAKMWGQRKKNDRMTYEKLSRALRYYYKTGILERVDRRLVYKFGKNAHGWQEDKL
A digest of the protocol: as §1

The next experiment deals with T7, ETV3 (Homo sapiens, UniProt P41162-2 1-143).
T7 sequence: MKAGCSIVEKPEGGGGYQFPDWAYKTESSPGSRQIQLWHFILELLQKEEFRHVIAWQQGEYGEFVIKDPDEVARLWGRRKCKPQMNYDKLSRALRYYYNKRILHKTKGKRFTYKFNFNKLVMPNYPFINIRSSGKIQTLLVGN
The method, boiled down:
as §1

Another experiment concerns the target ETV6 (Homo sapiens, UniProt P41212 1-452). A digest of the protocol: as §1

Sequence of ETV6 (P41212 whole entry): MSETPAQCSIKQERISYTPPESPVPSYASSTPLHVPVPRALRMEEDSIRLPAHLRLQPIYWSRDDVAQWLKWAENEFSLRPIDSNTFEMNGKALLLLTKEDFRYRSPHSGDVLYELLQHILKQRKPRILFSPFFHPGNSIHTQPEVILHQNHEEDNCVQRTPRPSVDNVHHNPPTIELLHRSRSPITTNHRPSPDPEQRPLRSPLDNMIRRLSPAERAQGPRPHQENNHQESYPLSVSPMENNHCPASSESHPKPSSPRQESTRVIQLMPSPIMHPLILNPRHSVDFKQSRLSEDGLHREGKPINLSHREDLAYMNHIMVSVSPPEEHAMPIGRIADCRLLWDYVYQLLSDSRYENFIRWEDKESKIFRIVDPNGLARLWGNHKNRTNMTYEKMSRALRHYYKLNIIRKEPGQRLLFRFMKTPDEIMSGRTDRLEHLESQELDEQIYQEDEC

Turning to CTGGAT, the binding signal with ERF is 1.43 fold enrichment (6-mer frequency, TF over GST control); with ETV3L it was 1.5 fold enrichment (6-mer frequency, TF over GST control); with ETS2 it was 1.4 fold enrichment (6-mer frequency, TF over GST control); with SPDEF, 1.42 fold enrichment (6-mer frequency, TF over GST control); in the experiment with ETV7 it was 1.22 fold enrichment (6-mer frequency, TF over GST control); with ELF5, 1.3 fold enrichment (6-mer frequency, TF over GST control). In addition, the binding signal with ETV3 is 1.37 fold enrichment (6-mer frequency, TF over GST control); with ETV6, 1.21 fold enrichment (6-mer frequency, TF over GST control).

In the case of CTGTAC, the binding signal in the experiment with ERF was 1.18 fold enrichment (6-mer frequency, TF over GST control); with ETV3L, 1.35 fold enrichment (6-mer frequency, TF over GST control); in the experiment with ETS2 it was 1.33 fold enrichment (6-mer frequency, TF over GST control); with SPDEF it was 1.57 fold enrichment (6-mer frequency, TF over GST control); in the experiment with ETV7 it was 1.22 fold enrichment (6-mer frequency, TF over GST control); with ELF5, 1.36 fold enrichment (6-mer frequency, TF over GST control). Moreover, the binding signal in the experiment with ETV3 was 1.31 fold enrichment (6-mer frequency, TF over GST control); with ETV6 it was 1.3 fold enrichment (6-mer frequency, TF over GST control).

Consider CTCCGG, for which the binding signal with ERF is 1.56 fold enrichment (6-mer frequency, TF over GST control); in the experiment with ETV3L, 1.61 fold enrichment (6-mer frequency, TF over GST control); with ETS2, 1.6 fold enrichment (6-mer frequency, TF over GST control); with SPDEF, 1.89 fold enrichment (6-mer frequency, TF over GST control); with ETV7 it was 1.32 fold enrichment (6-mer frequency, TF over GST control); with ELF5, 1.58 fold enrichment (6-mer frequency, TF over GST control). The binding signal in the experiment with ETV3 is 1.62 fold enrichment (6-mer frequency, TF over GST control); with ETV6 it was 1.56 fold enrichment (6-mer frequency, TF over GST control).

As for TTTGAC, the binding signal with ERF is 1.49 fold enrichment (6-mer frequency, TF over GST control); in the experiment with ETV3L it was 1.35 fold enrichment (6-mer frequency, TF over GST control); with ETS2 it was 1.33 fold enrichment (6-mer frequency, TF over GST control); with SPDEF it was 1.48 fold enrichment (6-mer frequency, TF over GST control); with ETV7 it was 1.58 fold enrichment (6-mer frequency, TF over GST control); with ELF5, 1.34 fold enrichment (6-mer frequency, TF over GST control). Besides, the binding signal with ETV3 is 1.38 fold enrichment (6-mer frequency, TF over GST control); with ETV6 it was 1.4 fold enrichment (6-mer frequency, TF over GST control).

As to AGTGCT, the binding signal is 1.41 fold enrichment (6-mer frequency, TF over GST control) in the experiment with ERF; 1.32 fold enrichment (6-mer frequency, TF over GST control) with ETV3L; 1.46 fold enrichment (6-mer frequency, TF over GST control) in the experiment with ETS2; 1.33 fold enrichment (6-mer frequency, TF over GST control) with SPDEF; 1.37 fold enrichment (6-mer frequency, TF over GST control) with ETV7; 1.48 fold enrichment (6-mer frequency, TF over GST control) in the experiment with ELF5. Moreover, the binding signal in the experiment with ETV3 is 1.56 fold enrichment (6-mer frequency, TF over GST control); with ETV6, 1.52 fold enrichment (6-mer frequency, TF over GST control).

On to CTCGAC, for which the binding signal with ERF was 1.48 fold enrichment (6-mer frequency, TF over GST control); with ETV3L, 1.37 fold enrichment (6-mer frequency, TF over GST control); in the experiment with ETS2, 1.45 fold enrichment (6-mer frequency, TF over GST control); with SPDEF, 1.42 fold enrichment (6-mer frequency, TF over GST control); with ETV7 it was 1.37 fold enrichment (6-mer frequency, TF over GST control); with ELF5, 1.38 fold enrichment (6-mer frequency, TF over GST control). Further, the binding signal with ETV3 was 1.45 fold enrichment (6-mer frequency, TF over GST control); with ETV6, 1.63 fold enrichment (6-mer frequency, TF over GST control).

Take TTGCTT: the binding signal is 1.18 fold enrichment (6-mer frequency, TF over GST control) with ERF; 1.28 fold enrichment (6-mer frequency, TF over GST control) with ETV3L; 1.19 fold enrichment (6-mer frequency, TF over GST control) in the experiment with ETS2; 1.28 fold enrichment (6-mer frequency, TF over GST control) with SPDEF; 1.45 fold enrichment (6-mer frequency, TF over GST control) in the experiment with ETV7; 1.29 fold enrichment (6-mer frequency, TF over GST control) with ELF5. Besides, the binding signal with ETV3 was 1.43 fold enrichment (6-mer frequency, TF over GST control); with ETV6 it was 1.28 fold enrichment (6-mer frequency, TF over GST control).
